PubChem BioAssay (NCI)
This is part of a sample that, as a whole, favours compounds with a hit. Of some 79,000 tested, about 15% had one in any assay. Values without a mark were called inactive. Active and inactive are the calls of the source. Rule as the data show it: active = growth inhibition above about 70%; inactive = the rest.

Columns and labels:
[1] = NCI Yeast Anticancer Drug Screen. Data for the rad50 strain (AID 155);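 also: 0% = growth of vehicle-only cultures of the same strain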; conditions: S. cerevisiae rad50 strain growth inhibition; at 50.0 µM; stronger effect = higher value
Method in brief: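 Vehicle-treated cultures provide the reference for the growth inhibition reported for compound-exposed, repair-deficient yeast.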

[2] = NCI Yeast Anticancer Drug Screen. Data for the mec2-1 strain (AID 157); conditions: S. cerevisiae mec2-1 strain, at 50.0 µM, stronger effect = higher value
Method in brief: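 Test agents were screened against the mec2-1 yeast strain, with defined DNA repair or cell cycle alteration. Growth was scored as inhibition against vehicle-only controls.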

[3] = NCI Yeast Anticancer Drug Screen. Data for the sgs1 mgt1 strain (AID 161);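 also: 0% = growth of cultures given vehicle only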; conditions: S. cerevisiae sgs1 mgt1 strain, at 50.0 µM, stronger effect = higher value
Method in brief: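 Inhibition of yeast growth, normalised to vehicle-treated controls, is reported for a strain bearing genetic alterations in DNA damage repair.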

[4] = NCI Yeast Anticancer Drug Screen. Data for the cln2 rad14 strain (AID 165);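 also: 0% = growth equal to vehicle treated cultures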; conditions: S. cerevisiae cln2 rad14 strain, at 50.0 µM, stronger effect = higher value
Method in brief: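 Growth of compound-exposed yeast (cln2 rad14 genotype) measured and expressed as inhibition relative to vehicle.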

[5] = NCI Yeast Anticancer Drug Screen. Data for the bub3 strain (AID 167); conditions: S. cerevisiae bub3 mutant strain, at 50.0 µM, stronger effect = higher value
Method in brief: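 Mutant yeast screening strain plus compound; vehicle-treated cultures serve as the 0% inhibition reference.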

[6] = NCI Yeast Anticancer Drug Screen. Data for the mlh1 rad18 strain (AID 175); conditions: S. cerevisiae mlh1 rad18 strain growth inhibition; at 50.0 µM; stronger effect = higher value
Method in brief: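 In this whole-cell yeast screen, a strain with altered DNA damage repair is challenged with compound, and its growth is measured against matched vehicle-treated controls.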

| SMILES | growth inhibition [1] | growth inhibition [2] | growth inhibition [3] | growth inhibition [4] | growth inhibition [5] | growth inhibition [6] |
| --- | --- | --- | --- | --- | --- | --- |
| Oc1c(Br)cc(Br)cc1/C=N/c1nc(-c2ccccc2)cs1 | 98.5% (active) | 92.1% (active) | 99% (active) | 92.5% (active) | 97.4% (active) | 99% (active) |
| CNC(=O)OCc1c(COC(=O)NC)c2n(c1C)CSC2 | 4.95% | -14.4% | -11.3% | -7.9% | -5.45% | 2% |
| S=C1SCN(C(c2ccccc2)c2ccccc2)CN1C(c1ccccc1)c1ccccc1 | 12.2% | 22.2% | 9.4% | -20.1% | -4.75% | 28.2% |
| O=C(OCc1ccccc1)c1ccc(NCc2cc(O)ccc2O)cc1 | 88.7% (active) | 90.7% (active) | 89.7% (active) | 89.6% (active) | 88% (active) | 92.2% (active) |
| CSC1=C(CCC(C)CCCC(C)CCCC(C)CCCC(C)CCCC(C)CCCC(C)C)C(=O)c2sccc2C1=O (stereo not drawn) | 15.7% | 13.6% | -1.45% | -17.9% | 11.5% | -5.95% |
| O=C(c1ccc(Cl)cc1Cl)N1CCCCC1 | 1.45% | -6.15% | 1.75% | -1.25% | 4.9% | 0.15% |
| CC(=O)Nc1nc(Cl)c2ncn(C3OC(COC(=O)c4ccccc4)CC3OC(=O)c3ccccc3)c2n1 (stereo not drawn) | 10.2% | 3.1% | -8.8% | 2.6% | 10.6% | 4.5% |
| FC(F)(F)c1nc(Cl)c2cn[nH]c2n1 | -8.7% | 39.6% | -1.15% | -16.9% | 25.9% | -24.4% |
| COc1cc(C(NC(N)=O)c2cc3c(cc2O)OCO3)cc(OC)c1O (stereo not drawn) | -1.4% | 0.45% | -12.2% | -20.9% | 12.4% | 4.05% |
| Clc1ccc(-c2cc(-c3cc(-c4ccc(Cl)cc4Cl)n[nH]3)[nH]n2)c(Cl)c1 | 14.2% | 1.75% | -5.3% | 20.6% | 9.9% | 8.55% |
| COc1ccc(OC)c(NC(=O)C(=O)C(C(=O)c2ccccc2F)C2OC(=O)c3ccccc32)c1 (stereo not drawn) | -15.6% | -20.2% | -27.9% | -15.8% | -60.2% | -41.2% |
| O=[N+]([O-])c1ccc(N=NNc2ccc([N+](=O)[O-])cc2)cc1 | 4.5% | -13% | -2.05% | -38.1% | -2.95% | 5.4% |
| O=c1[nH]nc(-c2ccccc2)n1/N=C/c1ccncc1 | 21.7% | 16.4% | 15.4% | 10.2% | 17.6% | 22.7% |
| COC(=O)C(C(=O)C(=O)Nc1ccc(C)cc1C)c1nc2ccc([N+](=O)[O-])cc2[nH]c1=O (stereo not drawn) | 9.05% | -1.7% | 4.05% | 7.95% | 4.2% | 6.65% |
| NCCn1[nH]c(=O)c2ncccc2c1=O | -59% | -27.6% | -4.45% | -49.1% | -6.6% | -14.9% |
| O=C(O)CCC(=O)Nc1cc([N+](=O)[O-])ccc1OCc1ccccc1 | 3.75% | -7.55% | -5.35% | -12.4% | -0.95% | 3.5% |
| O=C(NCCNC(=O)c1cc(Cl)cc(Cl)c1O)c1cc(Cl)cc(Cl)c1O | -1.35% | 11.4% | 9.3% | -18.4% | -4.9% | 21.8% |
| C[C@@H]1S[C@H](c2c(F)cccc2Cl)n2c1nc1ccccc12 | 78.7% (active) | 82.7% (active) | 86.6% (active) | 82.2% (active) | 68.2% | 78.1% (active) |
| O=C(Cl)C1C2C=CC(C2)C1C(=O)Cl (stereo not drawn) | 3.1% | -20.4% | -2.35% | -9.15% | 15.6% | 2.55% |

| SMILES | growth inhibition [1] | growth inhibition [2] | growth inhibition [3] | growth inhibition [4] | growth inhibition [5] | growth inhibition [6] |
| --- | --- | --- | --- | --- | --- | --- |
| CCCCCCCCCCCCCC(N)=O | -30.8% | -46.5% | -18.2% | 4.85% | -28.7% | -18% |
| O=CC(C(=O)c1ccccc1[N+](=O)[O-])c1ccccc1 (stereo not drawn) | 9.6% | 5.7% | 15.9% | 15.8% | 13.7% | 13.4% |
| O=c1cc(O)n(C2=NCCN2)[nH]1 | -6.45% | -23.6% | -0.2% | 16.2% | -12.5% | -9.95% |
| O=C(Cc1ccccc1)N(Cc1ccccc1)Cc1ccccc1 | 96.8% (active) | 98.7% (active) | 98.8% (active) | 91.9% (active) | 92.4% (active) | 97.9% (active) |
| C=CCNC(=S)Nc1ccccc1 | -1.8% | -9.95% | 4.25% | -5.1% | -18.9% | -11.9% |
| NC(=O)CSc1ccccc1 | 8% | 2.1% | 9.8% | 10.1% | -4.5% | -8.6% |
| CCN(CC)CCNc1nc(N)c(C#N)c(C#N)c1C#N | 5.8% | -14.4% | -4.55% | 9% | -8.3% | 1.45% |
| Cc1cc([N+](C)(C)C)c(C(C)C)cc1O | -0.45% | 5.7% | 6.25% | 9.55% | 11% | 0.25% |
| CCOC(=O)CCCCCCC(=O)OCC | 19.1% | 5.35% | 5.05% | 1.95% | 1.1% | 23.4% |
| CCOC(=O)CNC(=O)C(CC(C)C)NC(=O)OCc1ccccc1 (stereo not drawn) | 6.7% | 7.9% | 28.8% | 5.25% | 2.8% | -11% |
| CC(=O)c1ccc(CCCCc2ccc([N+](=O)[O-])cc2)cc1 | -4.2% | -17.8% | 16.5% | -59.5% | 18.2% | -32% |
| Fc1cc(Cl)c(F)cc1Cl | -18% | -17.8% | -18.2% | -27.3% | -12.4% | -27.4% |
| CC(C)C(NC(=O)C1CSC(C)(C)N1C=O)C(N)=O (stereo not drawn) | -5.2% | -31.6% | 12.3% | -6.7% | 36.7% | -25.2% |
| CC(=O)C(=Cc1c[nH]c2ccccc12)C(C)=O | 31.7% | 13.7% | 38.4% | 9.65% | 35.4% | 31.6% |
| CC1C=CC(C)N(c2nnnn2C)N1c1nnnn1C (stereo not drawn) | -11.6% | 9.75% | 14.9% | -6.3% | -2.6% | -3.9% |
| C=C1C2CC[C@@]3(CC[C@@H]4[C@@]5(C)CCC[C@@]4(CN4CCO[C@H]45)[C@@H]3C2)[C@@H]1O | -2.4% | -5.9% | 11.1% | 25.9% | 11.2% | -5.5% |
| O=C1C=C(c2ccccc2)Sc2ccccc2N1 | 25.9% | 34.5% | 19.1% | -1.4% | 26.1% | 53.2% |
| CCCCCCCCS(=O)(=O)N(C)C | -18.6% | -24.9% | 0.4% | -28.3% | -31.1% | -15.2% |
| O=C(COc1ccc(Cl)cc1Cl)Nc1ccc2ccccc2c1 | 49.4% | 46% | 59.4% | 18.9% | 54.5% | 36.7% |
